From PubChem BioAssay (Tox21)
Records with an inconclusive call do not appear. Calls of active or inactive are those of the source. Unless noted, the call rests on the fitted dose curve; in most records, active means well fitted curve in the direction sought with a large enough effect in the repeat runs; inconclusive means weak or mixed curves; inactive means no such curve, though single readings can be large; an effect the other way counts as inactive or inconclusive.

Columns and labels:
[1] = qHTS assay to identify small molecule HDAC inhibitors - cell viability counter screen (AID 1259365); further: series mostly up to about 92 µM; nearly all actives have a fitted effect of over 50% in size
How it was run: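 Luminescence from CellTiter-Glo, developed 30min at room temperature, reports viability of wild-type HCT-116 cells treated 2hr with compounds at 37 C and 5% CO2 after overnight plating.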

[2] = qHTS assay to identify small molecule agonists of the sonic hedgehog signaling (Shh) pathway - cell viability counter screen (AID 1259366); further: nearly all actives have a fitted effect of over 50% in size
How it was run: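 Cytotoxicity counter screen run in the same wells as the Shh reporter assay. NIH/3T3 cells carrying a Gli1 response element–driven luciferase were treated with DMSO-dissolved compounds for 24hr, and live-cell protease activity was measured with CellTiter-Fluor.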

[3] = qHTS assay to identify small molecule antagonists of the sonic hedgehog signaling (Shh) pathway - cell viability counter screen (AID 1259367); further: nearly all actives have a fitted effect of over 55% in size
How it was run: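 Tox21 library chemicals were tested on a Gli1-Luc NIH/3T3 clone (2,000 cells/well) stimulated by conditioned medium; viability was quantified as fluorescence from CellTiter-Fluor reagent added at 23 hr.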

[4] = qHTS assay to identify small molecule agonists of the sonic hedgehog signaling (Shh) pathway (AID 1259368; calls by dose curve;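 further: NIH/3T3-derived 3T3Gli1-Luc cells carrying a stable Gli1-driven firefly luciferase reporter; series mostly up to about 92 µM; nearly all actives have a fitted effect of over 15% in size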)
How it was run: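 Following a 24 hr incubation with DMSO-dissolved compounds at 37 C, 5% CO2, Gli1-Luc NIH/3T3-derived cells received luciferase reagent for 30 min at room temperature prior to luminescence measurement.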

[5] = biological target: Estrogen receptor beta (Homo sapiens) (UniProt Q92731); assay: qHTS assay to identify small molecule agonists of the estrogen receptor beta (ER-beta) signaling pathway (AID 1259377; active means well fitted activation curve with a large enough effect in the signal ratio in the repeat runs, not every such curve was filed as active; the % refers to the signal ratio)
How it was run: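 HEK293T ER-beta-UAS-bla; 2% charcoal-stripped FBS; cells pre-incubated 6 hr, compound 16 hr, 37C/5% CO2; LiveBLAzer B/G FRET substrate 2 h RT; fluorescence intensity read.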

[6] = qHTS assay to identify small molecule agonists of the androgen receptor (AR) signaling pathway in the presence of an antagonist - cell viability counter screen (AID 1259379);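 further: MDA-kb2 human breast cancer cells carrying an MMTV luciferase reporter; series mostly up to about 92 µM; nearly all actives have a fitted effect of over 25% in size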
How it was run: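 Each compound was tested at 15 concentrations on MDA-kb2 cells in the presence of 3.0uM nilutamide. Viability was measured by CellTiter-Fluor fluorescence after a 16 hr incubation at 37C in a CO2-free atmosphere.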

[7] = qHTS assay to identify small molecule agonists of the estrogen receptor beta (ER-beta) signaling pathway - cell viability counter screen (AID 1259380); further: nearly all actives have a fitted effect of over 30% in size
How it was run: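 Compounds dissolved in DMSO were pin-transferred onto ER-beta-UAS-bla HEK293T cells that had settled 6 hr, and exposure ran 16 hr at 37C. Following the reporter read, CellTiter-Glo luminescence after 30 min at room temperature indicated cytotoxicity.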

[8] = qHTS assay to identify small molecule antagonists of the estrogen receptor beta (ER-beta) signaling pathway - cell viability counter screen (AID 1259382); further: series mostly up to about 92 µM; nearly all actives have a fitted effect of over 55% in size
How it was run: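 CellTiter-Glo ATP luminescence measured after the LiveBLAzer read in the same wells; ER-beta-UAS-bla HEK293T cells, 16 hr compound treatment with 1nM 17-beta-estradiol agonist at 37C, 5% CO2.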

[9] = biological target: Estrogen receptor (Homo sapiens) (UniProt P03372); assay: qHTS assay to identify small molecule agonists of the estrogen receptor alpha (ER-alpha) signaling pathway in the presence of an antagonist (AID 1259383; calls by dose curve; further: top concentration of the series differs between compounds; nearly all actives have a fitted effect of over 15% in size)
How it was run: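 Luminescent ERE-luciferase reporter, VM7Luc4E2 cells (endogenous ER-alpha); 10.0nM ICI-182,780 final; 15-point compound titration; 22hr at 37C; ONE-Glo, 30min RT.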

[10] = qHTS assay to identify small molecule agonists or antagonists of the thyroid stimulating hormone receptor (TSHR) signaling pathway - wild type cell line counter screen (AID 1259384; calls by dose curve)
How it was run: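 Wild-type Hek293 cells, 800/well, 18 h at 37C, then compound with Ro20-1724 for 30 min RT. cAMP by HTRF (cAMP-d2/anti-cAMP cryptate), 1 h RT, fluorescence read. 15 concentrations, triplicates.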

[11] = biological target: Thyrotropin receptor (Homo sapiens) (UniProt P16473); assay: qHTS assay to identify small molecule antagonists of the thyroid stimulating hormone receptor (TSHR) signaling pathway (AID 1259385; calls by dose curve; further: nearly all actives have a fitted effect of over 20% in size)
How it was run: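 TSHR-HEK293 cells (800/well) plated 18 h, then compounds with Ro20-1724 and TSH at 1.5 ng/mL final, 30 min at room temperature. cAMP quantified by HTRF (cAMP-d2/anti-cAMP-cryptate, 1 h); 15 concentrations in triplicate.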

[12] = qHTS assay to identify small molecule agonists of the estrogen receptor alpha (ER-alpha) signaling pathway in the presence of an antagonist - cell viability counter screen (AID 1259386);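 further: series mostly up to about 92 µM; cells exposed to compounds for 22 h at 37 °C before the viability read; nearly all actives have a fitted effect of over 30% in size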
How it was run: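 Using estrogen-depleted VM7Luc4E2 cells, the 15-concentration compound series was applied together with 10.0nM ICI-182,780 and incubated 22hr at 37C/5% CO2. Cell viability was then scored by CellTiter-Fluor.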

[13] = biological target: Progesterone receptor (Homo sapiens) (UniProt P06401); assay: qHTS assay to identify small molecule agonists of the progesterone receptor (PR) signaling pathway (AID 1346784; calls by dose curve; further: nearly all actives have a fitted effect of over 30% in size)
How it was run: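 Beta-lactamase reporter read-out: after 16 hr compound treatment at 37C and a further 2 hr at room temperature with LiveBLAzer B/G FRET substrate, fluorescence was measured in PR-UAS-bla HEK 293T cells grown in 2% charcoal-stripped serum.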

[14] = biological target: Progesterone receptor (Homo sapiens) (UniProt P06401); assay: qHTS assay to identify small molecule antagonists of the progesterone receptor (PR) signaling pathway (AID 1346795; active means well fitted inhibition curve with a large enough effect in the signal ratio in the repeat runs, not every such curve was filed as active; the % refers to the signal ratio)
How it was run: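 Read-out is fluorescence from the LiveBLAzer B/G FRET substrate, cleaved by a UAS-controlled beta-lactamase in PR-UAS-bla HEK293T cells after 16 hr exposure to compound plus 1 nM promegestone (final), followed by 2 hr at room temperature.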

[15] = qHTS assay to identify small molecule agonists of the progesterone receptor (PR) signaling pathway - cell viability counter screen (AID 1346799; calls by dose curve; further: nearly all actives have a fitted effect of over 45% in size)
How it was run: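 Luminescence from CellTiter-Glo, added after the beta-lactamase FRET read in the same wells, gave cytotoxicity in PR-UAS-bla HEK293T cells treated with compounds for 16 hr at 37C.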

[16] = qHTS assay to identify small molecule antagonists of the TGF-beta/Smad signaling pathway - cell viability counter screen (AID 1346824); further: nearly all actives have a fitted effect of over 50% in size
How it was run: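 SBE-bla HEK 293T cells, incubated overnight, then compound plus 0.25 ng/mL TGF-beta1 (stock added) for 5 hr at 37 C. Viability was read in the same wells by CellTiter-Glo luminescence after 30 min at room temperature.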

[17] = qHTS assay to identify small molecule antagonists of the progesterone receptor (PR) signaling pathway - cell viability counter screen (AID 1346798);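 further: HEK293T PR-UAS-bla cells stimulated with the agonist R5020; series mostly up to about 92 µM; nearly all actives have a fitted effect of over 50% in size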
How it was run: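 HEK293T PR-UAS-bla, 2% charcoal-stripped FBS; 4 hr pre-plate; cpd + R5020, 16 h 37C; LiveBLAzer read first; then CellTiter-Glo 30 min RT, luminescence.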

[18] = biological target: Estrogen receptor beta (Homo sapiens) (UniProt Q92731); assay: qHTS assay to identify small molecule antagonists of the estrogen receptor beta (ER-beta) signaling pathway (AID 1259378; active means well fitted inhibition curve with a large enough effect in the signal ratio in the repeat runs, not every such curve was filed as active; the % refers to the signal ratio)
How it was run: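 ER-beta-UAS-bla HEK293T cells in 2% charcoal-stripped FBS medium treated with compound plus 1nM final 17-beta-estradiol for 16 hr at 37C. Beta-lactamase reporter read by FRET substrate fluorescence after 2 hours at room temperature.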

[19] = biological target: Androgen receptor (Homo sapiens) (UniProt P10275); assay: qHTS assay to identify small molecule agonists of the androgen receptor (AR) signaling pathway in the presence of an antagonist (AID 1259381; calls by dose curve; further: nearly all actives have a fitted effect of over 15% in size)
How it was run: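 Plated MDA-kb2 cells (3,000/well) were pre-incubated 5hr, given nilutamide (3.0uM final) or buffer, then dosed with compounds in DMSO at 15 concentrations. Luciferase activity was quantified by luminescence after 16hr at 37C.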
On the % scale 0 is the no-effect control and ±100 the full control effect.

Sequence of Progesterone receptor (Homo sapiens) (P06401 whole entry, looked up): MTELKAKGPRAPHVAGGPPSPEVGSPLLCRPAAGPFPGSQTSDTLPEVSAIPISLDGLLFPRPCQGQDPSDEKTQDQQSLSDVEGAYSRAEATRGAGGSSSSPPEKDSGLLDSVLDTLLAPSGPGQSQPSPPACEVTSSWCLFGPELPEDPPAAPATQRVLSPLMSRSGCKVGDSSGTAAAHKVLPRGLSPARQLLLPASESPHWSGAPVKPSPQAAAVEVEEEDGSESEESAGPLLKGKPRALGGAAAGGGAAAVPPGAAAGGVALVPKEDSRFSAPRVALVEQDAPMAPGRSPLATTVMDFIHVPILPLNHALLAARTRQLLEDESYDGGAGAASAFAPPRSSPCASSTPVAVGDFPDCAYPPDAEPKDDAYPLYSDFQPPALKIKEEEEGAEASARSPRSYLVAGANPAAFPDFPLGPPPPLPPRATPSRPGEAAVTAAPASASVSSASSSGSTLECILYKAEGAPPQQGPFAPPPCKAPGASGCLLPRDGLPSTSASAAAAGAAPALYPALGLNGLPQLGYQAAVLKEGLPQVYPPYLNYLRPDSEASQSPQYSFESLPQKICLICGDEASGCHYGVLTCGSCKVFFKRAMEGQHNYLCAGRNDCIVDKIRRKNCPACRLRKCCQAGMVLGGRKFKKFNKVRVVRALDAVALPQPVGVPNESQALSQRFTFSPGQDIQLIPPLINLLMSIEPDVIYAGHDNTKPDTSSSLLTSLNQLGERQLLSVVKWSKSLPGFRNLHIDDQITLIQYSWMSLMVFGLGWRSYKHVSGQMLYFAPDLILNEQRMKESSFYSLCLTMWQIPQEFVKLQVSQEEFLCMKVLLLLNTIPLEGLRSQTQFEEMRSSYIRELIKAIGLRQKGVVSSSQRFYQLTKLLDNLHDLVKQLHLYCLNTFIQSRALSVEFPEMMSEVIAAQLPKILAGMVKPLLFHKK
Sequence of Thyrotropin receptor (Homo sapiens) (P16473 whole entry, looked up): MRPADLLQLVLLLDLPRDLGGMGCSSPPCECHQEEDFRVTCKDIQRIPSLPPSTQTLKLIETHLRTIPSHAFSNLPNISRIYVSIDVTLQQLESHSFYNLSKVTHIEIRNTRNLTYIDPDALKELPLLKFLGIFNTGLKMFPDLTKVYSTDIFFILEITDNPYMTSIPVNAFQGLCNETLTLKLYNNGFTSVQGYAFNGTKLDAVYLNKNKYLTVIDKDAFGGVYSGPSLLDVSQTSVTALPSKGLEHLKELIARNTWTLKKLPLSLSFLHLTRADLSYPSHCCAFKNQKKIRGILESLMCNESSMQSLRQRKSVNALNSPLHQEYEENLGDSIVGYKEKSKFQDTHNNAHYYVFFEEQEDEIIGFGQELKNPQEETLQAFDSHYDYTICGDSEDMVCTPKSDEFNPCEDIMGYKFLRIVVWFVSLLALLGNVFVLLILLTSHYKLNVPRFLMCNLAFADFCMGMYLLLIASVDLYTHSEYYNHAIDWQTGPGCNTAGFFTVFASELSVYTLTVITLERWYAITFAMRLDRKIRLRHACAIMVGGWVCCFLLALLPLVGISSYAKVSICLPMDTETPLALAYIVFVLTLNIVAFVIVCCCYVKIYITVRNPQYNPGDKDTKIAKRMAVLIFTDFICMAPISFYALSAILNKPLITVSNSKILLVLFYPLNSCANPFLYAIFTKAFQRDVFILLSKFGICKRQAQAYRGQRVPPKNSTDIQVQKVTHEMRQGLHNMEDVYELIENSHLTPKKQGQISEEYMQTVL
Sequence of Estrogen receptor beta (Homo sapiens) (Q92731 whole entry, looked up): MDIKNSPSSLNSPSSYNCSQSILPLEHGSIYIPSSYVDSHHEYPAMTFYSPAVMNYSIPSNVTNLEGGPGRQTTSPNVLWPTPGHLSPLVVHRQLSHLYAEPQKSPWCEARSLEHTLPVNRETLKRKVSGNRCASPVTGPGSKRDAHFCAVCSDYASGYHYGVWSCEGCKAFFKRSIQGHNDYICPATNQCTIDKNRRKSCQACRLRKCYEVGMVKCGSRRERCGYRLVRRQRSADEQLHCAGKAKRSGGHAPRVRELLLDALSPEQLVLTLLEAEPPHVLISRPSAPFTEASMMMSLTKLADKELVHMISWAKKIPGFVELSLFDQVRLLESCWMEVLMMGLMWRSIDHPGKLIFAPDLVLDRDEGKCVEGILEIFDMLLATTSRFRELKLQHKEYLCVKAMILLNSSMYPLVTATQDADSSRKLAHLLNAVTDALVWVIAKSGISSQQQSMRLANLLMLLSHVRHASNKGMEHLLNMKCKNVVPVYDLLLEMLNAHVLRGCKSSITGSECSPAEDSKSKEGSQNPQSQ
Sequence of Estrogen receptor (Homo sapiens) (P03372 whole entry, looked up): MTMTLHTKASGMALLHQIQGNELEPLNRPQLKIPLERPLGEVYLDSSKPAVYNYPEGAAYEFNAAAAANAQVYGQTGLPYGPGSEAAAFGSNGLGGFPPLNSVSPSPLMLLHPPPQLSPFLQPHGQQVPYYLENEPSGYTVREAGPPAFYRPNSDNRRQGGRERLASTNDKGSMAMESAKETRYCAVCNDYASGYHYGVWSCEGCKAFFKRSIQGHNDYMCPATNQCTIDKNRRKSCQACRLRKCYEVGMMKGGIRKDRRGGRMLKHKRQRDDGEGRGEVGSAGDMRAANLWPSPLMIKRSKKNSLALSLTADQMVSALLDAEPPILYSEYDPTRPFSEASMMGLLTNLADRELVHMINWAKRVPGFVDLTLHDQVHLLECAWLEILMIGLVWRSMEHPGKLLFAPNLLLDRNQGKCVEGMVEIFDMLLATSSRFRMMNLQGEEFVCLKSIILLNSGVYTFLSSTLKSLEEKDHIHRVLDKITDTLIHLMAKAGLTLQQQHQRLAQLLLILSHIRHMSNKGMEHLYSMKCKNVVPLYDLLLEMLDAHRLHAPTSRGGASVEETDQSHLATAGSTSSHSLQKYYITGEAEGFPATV
Sequence of Androgen receptor (Homo sapiens) (P10275 whole entry, looked up): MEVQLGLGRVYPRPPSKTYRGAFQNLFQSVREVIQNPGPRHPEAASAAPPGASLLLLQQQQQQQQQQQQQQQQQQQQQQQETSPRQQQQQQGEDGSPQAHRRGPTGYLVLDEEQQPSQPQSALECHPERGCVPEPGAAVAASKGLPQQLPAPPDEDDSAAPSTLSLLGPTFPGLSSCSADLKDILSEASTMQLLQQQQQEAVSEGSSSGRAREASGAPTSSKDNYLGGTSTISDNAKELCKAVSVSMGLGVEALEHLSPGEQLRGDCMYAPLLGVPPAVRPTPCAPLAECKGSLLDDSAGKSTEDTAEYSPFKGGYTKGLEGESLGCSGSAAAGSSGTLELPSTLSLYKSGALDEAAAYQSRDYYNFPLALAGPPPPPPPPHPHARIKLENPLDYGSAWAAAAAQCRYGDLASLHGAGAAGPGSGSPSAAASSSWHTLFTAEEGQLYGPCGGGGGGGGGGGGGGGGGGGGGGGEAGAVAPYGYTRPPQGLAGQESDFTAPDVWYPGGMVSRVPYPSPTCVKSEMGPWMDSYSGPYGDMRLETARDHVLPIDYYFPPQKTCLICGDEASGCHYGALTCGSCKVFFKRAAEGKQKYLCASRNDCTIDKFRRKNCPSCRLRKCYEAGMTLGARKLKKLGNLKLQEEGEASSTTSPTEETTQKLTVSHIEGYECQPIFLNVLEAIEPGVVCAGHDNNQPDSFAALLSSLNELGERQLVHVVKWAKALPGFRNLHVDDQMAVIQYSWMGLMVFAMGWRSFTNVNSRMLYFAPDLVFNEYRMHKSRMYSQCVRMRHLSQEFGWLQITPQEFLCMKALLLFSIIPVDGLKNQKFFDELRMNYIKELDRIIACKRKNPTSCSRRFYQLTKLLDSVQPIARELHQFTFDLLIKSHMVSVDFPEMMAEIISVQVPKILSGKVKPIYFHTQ

CN1C[C@@H]2C[C@H]1CN2c1cc2c(cc1F)c(=O)c(C(=O)O)cn2C1CC1
inactive: activity change, negative = cytotoxicity [1] 5.3% [at 19 µM] | viability change, negative = cytotoxic [2] -1.9% [at 19 µM] | viability change, negative = cytotoxic [3] 0.743% [at 19 µM] | activity change [4] -1.48% [at 18.9 µM] | activation [5] 1.21% [at 19 µM] | activity change, negative = cytotoxicity [6] 0.0403% [at 19 µM] | activity change, negative = cytotoxicity [7] 1.14% [at 19 µM] | activity change, negative = cytotoxicity [8] 7% [at 19 µM] | activation [9] 0.617% [at 19 µM] | cAMP activity change [10] -2.22% [at 18.9 µM] | activity change, negative = inhibition [11] -7.57% [at 19 µM] | activity change, negative = cytotoxicity [12] -0.242% [at 19 µM] | activation [13] 6.66% [at 19 µM] | activity change, negative = inhibition [14] 14.1% [at 18.9 µM] | activity change, negative = cytotoxicity [15] 18.9% [at 19 µM] | viability change, negative = cytotoxic [16] 1.45% [at 15.8 µM]

CC(C)=CCC/C(C)=C/COC=O
inactive: outcome [1] | outcome [2] | outcome [3] | outcome [4] | Potency [5] | outcome [6] | outcome [7] | outcome [8] | outcome [10] | outcome [11] | outcome [12] | Potency [13] | Potency [14] | outcome [17] | outcome [15] | outcome [16]

N[C@@H](Cc1ccc(O)cc1)C(=O)O
inactive: activity change, negative = cytotoxicity [1] 0.0609% [at 8.39 µM] | viability change, negative = cytotoxic [2] -1.95% [at 8.39 µM] | viability change, negative = cytotoxic [3] 0.133% [at 8.39 µM] | activity change [4] -0.171% [at 8.39 µM] | activation [5] 4.88% [at 8.39 µM] | activity, negative = inhibition [18] -4.71% [at 8.39 µM] | activity change, negative = cytotoxicity [6] 0.232% [at 8.39 µM] | activity change, negative = cytotoxicity [7] 10.1% [at 8.39 µM] | activity change, negative = cytotoxicity [8] 2.66% [at 8.39 µM] | cAMP activity change [10] 6.84% [at 8.39 µM] | activity change, negative = inhibition [11] 3.38% [at 8.39 µM] | activation [13] -2.73% [at 8.39 µM] | activity change, negative = inhibition [14] 7.58% [at 8.39 µM] | activity change, negative = cytotoxicity [17] -4.23% [at 8.39 µM] | viability change, negative = cytotoxic [16] -8.39% [at 6.97 µM]

CC(C)[C@H]1CC[C@H](C)C[C@@H]1O
inactive: outcome [1] | outcome [2] | outcome [3] | outcome [4] | Potency [5] | Potency [18] | outcome [6] | outcome [7] | outcome [19] | outcome [8] | outcome [10] | outcome [11] | outcome [12] | Potency [13] | Potency [14] | outcome [16]

CCC(C)C(=O)OCCc1ccccc1 (stereo not given)
inactive: outcome [1] | outcome [2] | outcome [3] | outcome [4] | outcome [6] | outcome [7] | outcome [8] | Potency [9] | outcome [11] | outcome [12] | Potency [13] | Potency [14] | outcome [16]

[O]=[Mo](=[O])=[O]
inactive: activity change, negative = cytotoxicity [1] 3.01% [at 19 µM] | viability change, negative = cytotoxic [2] 1.33% [at 19 µM] | viability change, negative = cytotoxic [3] 0.3% [at 19 µM] | activity change [4] -1.33% [at 18.9 µM] | activation [5] -1.75% [at 19 µM] | activity, negative = inhibition [18] 0.823% [at 19 µM] | activity change, negative = cytotoxicity [6] 2.34% [at 19 µM] | activity change, negative = cytotoxicity [7] 3.4% [at 19 µM] | activation [9] -1.83% [at 19 µM] | cAMP activity change [10] -1.05% [at 18.9 µM] | activity change, negative = inhibition [11] 4.59% [at 19 µM] | activity change, negative = cytotoxicity [12] -0.317% [at 19 µM] | activation [13] 1.92% [at 19 µM] | activity change, negative = inhibition [14] 2.07% [at 18.9 µM] | activity change, negative = cytotoxicity [15] 7.88% [at 19 µM] | viability change, negative = cytotoxic [16] 0.506% [at 15.8 µM]

O=C(NCN1CCOCC1)c1cnccn1
inactive: outcome [1] | outcome [2] | outcome [3] | outcome [4] | outcome [6] | outcome [7] | outcome [19] | outcome [12] | Potency [13] | Potency [14] | outcome [17] | outcome [15] | outcome [16]
